High-throughput results deposited in PubChem BioAssay by National Center for Advancing Translational Sciences (NCATS).
This is a sample that favours compounds with a hit; in the whole collection about 19% have one here.
DT40 TDP1 no CPT = qHTS for Inhibitors of human tyrosyl-DNA phosphodiesterase 1 (TDP1): qHTS in cells in absence of CPT | DT40 Tdp1-/- hTDP1 cells, no CPT, ATP luminescence, 48 h | Potency, µM (titrated, usually from 46.2 µM), without a hit: at the highest dose activity change, negative = growth inhibition, most hits filed as inhibitors | hit rate 15% among 420,000; note: potency is the fitted concentration of half-maximal effect; nearly all actives have a fitted effect of over 55% in size
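Luminescent ATP content (CellTiter-Glo) served as the growth readout. Knockout chicken DT40 cells expressing human TDP1 were exposed to compounds without camptothecin for a minimum 48 hr at 37 °C.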
HT1080-NT tox = kills 2HG-producing HT-1080-NT fibrosarcoma cells; Potency, µM (doses to about 46.1 µM), inactives show at the highest dose activity, negative = less viability, usual class: cytotoxic; hit rate 1.6% among 360,000; HT-1080-NT fibrosarcoma viability, CellTiter-Glo ATP luminescence, 48 h;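 note: NT is the 2HG producing partner of a matched IDH1 knockdown line; potency is the fitted concentration of half-maximal effect; 0% = DMSO-treated cells and -100% = media-only wells without cells; nearly all actives have a fitted effect of over 55% in size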
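Read-out is CellTiter-Glo luminescence after 10 minutes at room temperature, following 48 hours' compound treatment of HT-1080-NT cells (750 cells/well, RPMI, 5% FBS, 37 degrees C).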
IL-1B inflam inh = inhibitors of inflammasome signaling (IL-1 beta secretion); activity change, % at 57.5 µM; THP-1 LPS/ATP IL-1B secretion, AlphaLISA, 16 h; active compounds read low; hit rate 4.7% among 360,000; in the data active = activity change below about -50%; inconclusive = mostly about -30% to -49%
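Secreted IL-1B measured by AlphaLISA bead assay after 16 h compound exposure of THP-1 cells; compounds (final up to 57.5 uM) added 1 h before LPS (250 ng/mL) and ATP (1.25 mM) stimulation; lower signal means less secretion.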
TDP1 cell CPT = DT40-hTDP1 cell growth loss with CPT; chicken DT40 Tdp1-/-;hTDP1 cells + 20 nM CPT, ATP luminescence, 48 h; Potency, µM (doses to about 46.2 µM), for the others: at the highest dose activity change, negative = growth inhibition, hits mostly inhibitors; AID 686979; hit rate 12% among 420,000; note: potency is the fitted concentration of half-maximal effect; nearly all actives have a fitted effect of over 55% in size
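Cell growth measured by CellTiter-Glo luminescence after a minimum 48 h, 37 C compound exposure with 20 nM CPT in Tdp1-knockout DT40 cells stably expressing hTDP1, seeded 400/well; qHTS titration format.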
ELG1 repair inh = ELG1-dependent DNA repair inhibition. hit rate 2.3% among 330,000. AID 504467. Potency, µM (series often up to 46.1 µM), for the others: at the highest dose activity change, negative = inhibition, actives largely listed as inhibitors. HEK293T ELG1-luciferase reporter, luminescence, 16 h; DNA damage induced by 5-fluorouridine; note: potency is the fitted concentration of half-maximal effect; nearly all actives have a fitted effect of over 55% in size
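Step one: seed 2,000 cells per well. Step two: pin-transfer compound or DMSO alongside 5-fluorouridine. Step three: incubate 16 hr, 37 °C, 5% CO2. Step four: add ONE-Glo, wait 30 min, read luminescence.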
HT1080 IDH1KD tx = toxicity to HT-1080 IDH1 knockdown cells (counter line); AID 686971; HT-1080 IDH1 knockdown viability, ATP luminescence, 48 h; Potency, µM (titrated, usually from 46.1 µM), for inactives: top-dose activity, negative = toxicity, usual class: cytotoxic; hit rate 2% among 360,000;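 note: potency is the fitted concentration of half-maximal effect; 0% = DMSO wells and -100% = cell-free medium wells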
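Assay cells: HT-1080 with IDH1 knockdown, 750 per well, RPMI/5% FBS. Exposure: 48 h at 37 °C following 2 h pre-incubation. Read: CellTiter-Glo luminescence; fitted concentration-response, curve class assigned.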
An asterisk follows results filed as active; i = inactive; ? = inconclusive; . = not tested or not shown; [ ] = another dose, or the depositor's remark. Unless noted, calls come from the whole dose curve; as a rule, active = well fitted curve in the direction sought with a large enough effect; inconclusive = small, poorly fitted or top-dose-only effect, or another doubt; inactive = no such curve, though single readings can be large; an effect the other way counts as inactive or inconclusive. Unless noted, % is set by controls: 0 for no effect and ±100 for the full control effect.

SMILES	DT40 TDP1 no CPT	HT1080-NT tox	IL-1B inflam inh	TDP1 cell CPT	ELG1 repair inh	HT1080 IDH1KD tx
COc1ccccc1N(CC(=O)Nc1ccc(C)c(Cl)c1)S(=O)(=O)c1ccc(C)cc1	18.4µM*	.	.	20.6µM*	.	.
COc1ccc(OC)c(/C=C2\SC(N3CCCCC3)=NC2=O)c1	5.8µM*	16.8%	?	7.31µM*	?	7.6%
COc1ccccc1N(CC(=O)NCc1ccco1)C(=O)CCC(=O)Nc1ccccn1	-14.2%	5.8%	9.9	16.6%	-1.0%	26.8%
CN(CC(=O)NCC1CCCO1)S(=O)(=O)c1ccc2ccccc2c1 (stereo unspecified)	-19.4%	3.1%	-16.7	-5.2%	.	1.0%
O=C(Nc1ccccc1)O[C@@H]1C[C@H]2CCC(=O)N3CC[C@@H](C1)[C@@H]23	11.2µM*	.	.	?	?	.
CCOC(=O)c1cc(CC)sc1NC(=O)c1cc(OC)c(OC)c(OC)c1	17.8µM*	16.9%	-15.8	?	?	17.5%
CC1CCCN(C(=O)CNC(=O)c2sc3ccccc3c2Cl)C1 (stereo unspecified)	?	-10.9%	.	-27.8%	?	-11.5%
Cc1ccc(-c2nn3c(C)nnc3s2)cc1NC(=O)c1ccc(Br)o1	-21.0%	5.5%	13.7	?	-1.7%	5.4%
CC(C)(C)c1ccc(NC(=O)c2cc(C3CCCN(S(=O)(=O)c4cccc5cccnc45)C3)on2)cc1 (stereo unspecified)	11.6µM*	-20.9%	38.7	23.1µM*	.	?
O=C(COc1ccc2cc(Br)ccc2c1)N1CCOCC1	?	-0.2%[9.24 µM]	-13.0	14.6µM*	0.0%	4.4%
O=C(Nc1ccccc1NC(=O)c1c(F)c(F)c(F)c(F)c1F)c1c(F)c(F)c(F)c(F)c1F	-23.5%	?	-107.9*	-6.9%	-15.2%	?
CCC(NCc1cccnc1)c1ccc(OC)c(OC)c1 (stereo unspecified)	4.8%	1.9%	16.0	5.3%	.	0.1%
O=C(c1cccc2ccccc12)N1CCN(c2ccc([N+](=O)[O-])c(N3CCOCC3)c2)CC1	20.6µM*	-22.9%	-1.1	9.2µM*	?	-8.9%
COC(=O)N1CCC2(CC1)CCN(C(c1ccccc1)c1ccccc1)CC2	?	.	.	-6.2%	.	.
COc1ccccc1-c1nnc(NC(=O)C(C)SC2=NCCS2)s1 (stereo unspecified)	?	-12.2%	?	20.6µM*	?	0.3%
COCCCNC(=O)c1ccc2sc([C@@H]3O[C@H](CO)[C@H](O)[C@H](O)[C@H]3O)nc2c1	-0.6%	15.5%	8.5	7.2%	.	4.5%
NC(Cc1ccc(C(F)(F)F)cc1)c1csc(NC(=O)NCCc2ccccc2)n1 (stereo unspecified)	13µM*	23.1µM*	-101.0*	11.6µM*	.	18.4µM*
O=C(CSc1ccc2c(c1)OCCO2)NC(=O)NC1CCCC1	-26.7%	-11.8%	21.7	-15.1%	0.731µM*	-13.4%
Cc1cc(N(C)C)ccc1/C=C/c1ccnc2ccccc12	7.94µM*	.	.	11.2µM*	.	.
COc1ccc(S(=O)(=O)NCCc2c[nH]c3ccc(C)cc23)cc1	5.1%	4.5%	0.0	-19.3%	7.8%	11.1%
CCCc1nnc2n1N=C(c1ccc(C)cc1)CS2	?	2.1%	43.4	?	4.7%	-0.4%
Cc1ccc(F)cc1NC(=O)N1CCN(c2ccnc3cc(Cl)ccc23)CC1	?	3.9%	-27.9	?	?	-20.6%
CC(CC(=O)c1ccccc1)=NCCCN=C(C)CC(=O)c1ccccc1	?	2.8%	-11.7	-8.6%	.	-0.1%
O=C(Nc1ccc2oc(-c3cccnc3)nc2c1)c1cccc(Br)c1	5.1%	.	.	-1.2%	.	.
CC(Oc1ccc(Cl)cc1)c1ccc(C#N)c(=O)[nH]1 (stereo unspecified)	-4.6%	-5.5%	-4.9	-10.8%	-4.1%	-5.9%
Cc1ccc(C)c(N2CCN(C(=O)c3ccc4nc(N5CCOCC5)sc4c3)CC2)c1	13µM*	1.1%	22.5	?	?	-13.4%
